Screens from PubChem BioAssay.
JMJD2A Tudor inh = qHTS Assay for Inhibitors of JMJD2A-Tudor Domain; Potency, µM (highest dose often 114 µM), inactives show at the top dose activity change, negative = inhibition, most hits filed as inhibitors; hit rate 4.4% among 390,000; Lysine-specific demethylase 4A (Homo sapiens), O75164; AlphaScreen JMJD2A-Tudor / H3K4me3 peptide binding; note: % is set by controls: 0 for no effect and ±100 for the full control effect; nearly all actives have a fitted effect of over 50% in size
L3MBTL1 inh = qHTS Assay for the Inhibitors of L3MBTL1; Lethal(3)malignant brain tumor-like protein 1 (Homo sapiens), Q9Y468; AlphaScreen L3MBTL1–H3K9me1 peptide binding; Potency, µM (titrated, usually from 57.1 µM), inactives show at the highest dose activity, negative = inhibition, hits mostly inhibitors; hit rate 0.66% among 230,000; AID 485360, 2010; note: % is set by controls: 0 for no effect and ±100 for the full control effect; nearly all actives have a fitted effect of over 60% in size
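L3MBTL1 (50 nM) pre-complexed 30 min with biotinylated H3(1-15)K9me1 peptide (75 nM), then compounds added for 30 min at room temperature; AlphaScreen streptavidin donor/nickel chelate acceptor beads (10 ug/mL final) read after 30 min dark incubation.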
BAZ2B block = qHTS Assay for Inhibitors of BAZ2B | AID 504333, 2011 | Bromodomain adjacent to zinc finger domain protein 2B (Homo sapiens), Q9UIF8 | hit rate 4.4% among 360,000 | Potency, µM (doses to about 114 µM), inactives show at the highest dose activity change, negative = inhibition, hits mostly inhibitors | AlphaScreen BAZ2B-H3K14Ac peptide displacement; note: % is set by controls: 0 for no effect and ±100 for the full control effect; nearly all actives have a fitted effect of over 60% in size
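AlphaScreen luminescence quantifies BAZ2B engagement of H3K14Ac peptide; the protein and biotinylated peptide are both at 50 nM final, buffer PBS pH 7.4 with 0.01% Tween-20, all steps at room temperature.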
Sfp PPTase inh = qHTS Assay for Inhibitors of Bacillus subtilis Sfp phosphopantetheinyl transferase (PPTase). Potency, µM, inactives show largest response in the series, negative = inhibition, usual class: inhibitors. Biochemical Sfp PPTase activity, qHTS. hit rate 3.5% among 310,000. AID 1490, 2009. 4'-phosphopantetheinyl transferase ffp (Bacillus subtilis), Q9F4F7;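 note: the enzyme is Sfp with the accession as filed and its product quenches rhodamine fluorescence; 0% = enzyme reaction without inhibitor and -100% = no enzyme wells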
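After 15 min at room temperature with compound, 15 nM Sfp received 5 uM rhodamine-CoA plus 12.5 uM BHQ-2-ybbR (50 mM Hepes pH 7.6, 10 mM MgCl2). Rate came from the fluorescence difference over 30 min, ex 525/em 598 nm.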
HP1b binding inh = HTS for Inhibitors of HP1-beta Chromodomain Interactions with Methylated Histone Tails; Chromobox protein homolog 1 (Homo sapiens), P83916; AlphaScreen HP1-beta / biotin-H3K9me3 peptide binding; Potency, µM (titrated, usually from 114 µM), for inactives: top-dose activity change, negative = inhibition, hits mostly inhibitors; hit rate 0.56% among 390,000; AID 540317, 2011; note: nearly all actives have a fitted effect of over 70% in size
Target sequence (P83916 whole entry, looked up): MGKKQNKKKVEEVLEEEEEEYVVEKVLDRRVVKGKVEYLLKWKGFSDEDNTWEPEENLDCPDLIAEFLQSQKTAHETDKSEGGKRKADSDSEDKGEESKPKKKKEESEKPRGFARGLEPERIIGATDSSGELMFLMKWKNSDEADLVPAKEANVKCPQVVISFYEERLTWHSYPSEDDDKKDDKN
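HP1-beta protein (50 nM final) preincubated 30 min at room temperature with biotinylated H3(1-18)K9me3 peptide (50 nM) in PBS pH 7.4, 0.01% Tween-20, then compound added for 30 min. AlphaScreen streptavidin donor/nickel chelate acceptor beads (10 ug/mL final), 30 min dark, luminescence read.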
G9a inh = qHTS Assay for Inhibitors of Histone Lysine Methyltransferase G9a | Histone-lysine N-methyltransferase EHMT2 (Homo sapiens), Q96KQ7 | G9a H3K9 monomethylation, AlphaScreen, 2 h | Potency, µM (titrated, usually from 102 µM), inactives show at the top dose activity, negative = inhibition, actives largely listed as inhibitors | hit rate 8.8% among 350,000; note: % is set by controls: 0 for no effect and ±100 for the full control effect; nearly all actives have a fitted effect of over 75% in size
Target sequence (Q96KQ7 913-1193 limits assumed): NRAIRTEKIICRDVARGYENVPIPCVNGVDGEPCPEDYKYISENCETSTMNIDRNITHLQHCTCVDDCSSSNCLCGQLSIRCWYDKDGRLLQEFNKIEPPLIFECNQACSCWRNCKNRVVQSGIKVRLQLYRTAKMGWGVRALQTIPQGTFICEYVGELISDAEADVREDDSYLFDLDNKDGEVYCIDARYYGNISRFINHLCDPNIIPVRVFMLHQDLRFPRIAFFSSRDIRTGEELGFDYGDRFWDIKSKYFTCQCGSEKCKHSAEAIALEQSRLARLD
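Step 1: enzyme (final 20 nM) with compound, 15 min RT. Step 2: substrate peptide 500 nM and SAM 20 uM, 2 h RT. Step 3: anti-H3K9me1 antibody and AlphaScreen beads, 10 min, then plate read.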
Active calls of the source: *; ? = inconclusive; . = no result given; [ ] = another dose, or the depositor's remark. A selection: hits, their analogues and other compounds. The true share with any hit is near 12%. Calls come from the whole dose curve; as a rule, active = well fitted curve in the direction sought with a large enough effect; inconclusive = small, poorly fitted or top-dose-only effect, or another doubt; inactive = no such curve, though single readings can be large; an effect the other way counts as inactive or inconclusive. Potency is the fitted concentration of half-maximal effect.

SMILES	JMJD2A Tudor inh	L3MBTL1 inh	BAZ2B block	Sfp PPTase inh	HP1b binding inh	G9a inh
CSc1ccc(CCNC(=O)c2ccc(CS(=O)(=O)c3ccc(Br)cc3)o2)cc1	-31%	.	16%	.	21%	11%[59 µM]
COc1ccccc1CNC(=O)c1ccc(N2CCOCC2)c([N+](=O)[O-])c1	?	.	79µM*	-12%	-6%	-9%[59 µM]
COc1ccccc1NC(=O)C1=C(C)Nc2nc(SCc3ccccc3)nn2C1c1cccnc1 (configuration not stated)	-19%	.	79µM*	.	15%	1%[59 µM]
CCCN1C(=O)c2ccccc2NC1c1ccc(OC)c(COc2ccc([N+](=O)[O-])cc2)c1 (configuration not stated)	-23%[57.1 µM]	.	.	.	3%[57 µM]	.
Cc1nc(COC(=O)c2cc(O)c3ccccc3c2O)cs1	-8%[11.4 µM]	-9%	.	28µM*	?	3.2µM*
CCCn1c(SCC(N)=O)nc2c(c1=O)C1(CCCC1)Cc1ccccc1-2	-21%	1%	-11%	6%	15%	-33%
CCc1sc(Nc2cccc(C)c2)nc1-c1cc2cccc(OC)c2oc1=O	-16%	.	-11%	.	35%	-20%[59 µM]
Cn1nc(C(=O)NCc2ccccn2)c2ccccc2c1=O	22µM*	-2%	?	-25%	16%	-5%[59 µM]
COc1ccc(CC(=S)N2CCOCC2)cc1OC	4%	7%	6%[57.1 µM]	17%	48%	-22%[12.7 µM]
COC(=O)C1C(=O)C(C(=O)/C=C/c2ccco2)C(=O)CC1(C)C (configuration not stated)	.	.	.	56µM*	.	.
COc1ccccc1/C=C/C(=O)OCC(=O)NC1CCCCCCC1	3%	3%	.	.	62%	.
CCO[C@@H]1OC(C(N)=O)=C[C@H](c2coc3ccccc3c2=O)[C@H]1CCCO	-9%	.	5%	13%	42%	?
CC(C)(C)n1nnnc1C(c1ccncc1)N(Cc1ccccc1)Cc1ccco1 (configuration not stated)	?	.	5%	50µM*	22%	-3%[12.7 µM]
Cc1ccccc1C(=O)NNC(=S)NC(=O)c1ccc(Cl)cc1Cl	-8%	.	2%	6%	8%	?
O=S(=O)(Cc1ccccc1)N1CCC(N2CCN(c3ccccc3)CC2)CC1	-21%	10%	3%	-6%	0%	?
O=C(COC(=O)c1ccc(O)cc1)c1ccc(S(=O)(=O)N2CCCCC2)cc1	-30%	-2%	-9%	.	3%	-1%[12.7 µM]
Cc1cc2c(N)cccc2nn1	-25%	.	79µM*	2µM*	5%	2.8µM*
N[C@@H](CSS(=O)(=O)O)C(=O)O	.	.	.	45µM*	.	-31%[59 µM]
COCCCNCCCOc1ccc(C)cc1Br	3.5µM*	-2%	50µM*	-27%	8%	?
COc1cc2nc(Nc3ccc(C)c(Cl)c3)nc(N)c2cc1OC	-35%	.	?	45µM*	-22%	50µM*
CCOC(=O)C1=C(N)Oc2cc(C)[nH]c(=O)c2C1c1ccncc1 (configuration not stated)	-12%	-4%	-8%	18%	21%	10%
Cc1ccc(-n2cc3c(=O)n(C)c(=O)n(C)c3c2)cc1C	-9%	-4%	-17%	-21%	33%	45µM*
COc1ccc(S(=O)(=O)Nc2cccc(-c3ccc(N4CCCCCC4)nn3)c2)c(OC)c1	-28%	.	-14%	?	14%	45µM*
CCOc1ccc(NC(=O)c2c(NC(=O)c3ccco3)sc3c2CCC(C(C)(C)C)C3)cc1 (configuration not stated)	-12%	.	3%	.	22%	-24%[59 µM]
COc1ccc(C(=O)NCCn2cc(SCC(=O)NCc3ccco3)c3ccccc32)cc1	?	-11%	-31%	?	-24%	-11%[2.33 µM]
